Experimental findings from PubChem BioAssay (NCATS) are described below.

SMILES strings stand for the structures.

The nature of this assay: qHTS profiling of the MIPE4 collection as inhibitors of Plasmodium falciparum (3D7) proliferation (AID 743344).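 Note: scaled between DMSO vehicle wells and 0.29 µM artemisinin as full inhibition.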 As to conditions: P. falciparum 3D7 in erythrocytes, SYBR Green DNA fluorescence, 72 h; at 28.5 µM unless noted. The essentials: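 Erythrocytes infected with P. falciparum (0.3% parasitemia, 2.5% hematocrit) incubated with compounds 72 h at 37 C, 5% CO2. Lysis with saponin/Triton buffer containing SYBR Green I, overnight at room temperature in the dark; DNA fluorescence (485/535 nm) normalised to 0.29 uM artemisinin and DMSO.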
Background: In qHTS, concentration-response curves come from the screen itself.
`COc1ccc2c(c1OC)C(=O)OC2[C@H]1c2c(cc3c(c2OC)OCO3)CCN1C` (stereo partly drawn): the parasite growth, % of DMSO control was determined as 17.1%. On to `C=C[C@@H]1CN2CCC1C[C@H]2[C@H](O)c1ccnc2ccc(OC)cc12` (stereo partly drawn), for which the parasite growth, % of DMSO control was 10.4%. As for `COc1ccc(S(=O)(=O)Nc2cccnc2Nc2ccc(O)cc2)cc1`, the parasite growth, % of DMSO control came out at 64.8%. On to `CC(C)(O)[C@H]1CC[C@@](C)([C@H]2[C@@H](O)C[C@@]3(C)[C@@H]4C[C@H](O[C@@H]5O[C@H](CO)[C@@H](O)[C@H](O)[C@@H]5O)[C@H]5C(C)(C)[C@@H](O[C@@H]6OC[C@@H](O)[C@H](O)[C@@H]6O)CC[C@@]56C[C@@]46CC[C@]23C)O1`, for which the parasite growth, % of DMSO control came to 90.6%. For the compound `O=C1c2c(O)cccc2[C@@H]([C@@H]2O[C@H](CO)[C@@H](O)[C@H](O)[C@H]2O)c2cc(CO)cc(O)c21`, the parasite growth, % of DMSO control came to 96.2%. The figure for `CC(O)(C#Cc1ccc2c(c1)N(c1nc(N)ncc1Cl)CC2)c1nccs1` (stereo not drawn) is 11.7%. The figure for `C=CCNc1c(O)cc2c(O)c1C[C@@H](C)C[C@H](OC)[C@@H](O)[C@@H](C)C=C(C)[C@H](OC(N)=O)[C@@H](OC)C=CC=C(C)C(=O)N2` is 4.69%; for `c1cc(N[C@@H]2CCNC2)nc(-c2cnc3ccc(-c4cn[nH]c4)cn23)c1` it is 5.24%.
